# Screens from PubChem BioAssay.
# In the library only some 2.8% were active in any assay of this set; here they are far more common.
# HGIII-sPLA2 inh: Inhibits HGIII-sPLA2 liposome hydrolysis, primary screen | Q9NZ20 | QFRET BODIPY PC-A2 liposome hydrolysis, fluorescence | inhibition, % at 12.2 µM | actives 0.56% (n = 370,000) | AID 743126;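 active = inhibition above mean plus 3 SD of compounds lying within the high and low control bounds, cut at about 19% in these data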;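 note: 0% = median of test compound wells and 100% = no enzyme DMSO wells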
# Target sequence (Q9NZ20 whole entry, looked up): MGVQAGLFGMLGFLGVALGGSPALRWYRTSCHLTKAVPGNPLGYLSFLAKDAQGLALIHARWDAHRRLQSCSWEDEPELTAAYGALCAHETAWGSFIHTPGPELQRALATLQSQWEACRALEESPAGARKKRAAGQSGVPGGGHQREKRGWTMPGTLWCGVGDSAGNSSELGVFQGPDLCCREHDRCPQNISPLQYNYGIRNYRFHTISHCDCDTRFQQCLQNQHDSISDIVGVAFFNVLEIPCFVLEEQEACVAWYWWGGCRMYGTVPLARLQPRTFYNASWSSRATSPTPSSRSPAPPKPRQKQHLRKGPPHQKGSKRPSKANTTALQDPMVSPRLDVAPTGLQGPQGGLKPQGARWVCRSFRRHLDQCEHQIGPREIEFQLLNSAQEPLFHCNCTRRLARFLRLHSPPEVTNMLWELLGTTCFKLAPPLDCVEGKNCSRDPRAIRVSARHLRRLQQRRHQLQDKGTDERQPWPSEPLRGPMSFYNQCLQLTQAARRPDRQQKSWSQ
# MsrA inh: inhibitors of bovine MsrA. inhibition, % at 15.5 µM. AID 651718. actives 0.75% (n = 360,000). purified bovine MsrA, absorbance read-out; in the data active = inhibition above about 4.5%;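 note: 0% = vehicle wells with enzyme and 100% = reference inhibitor wells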
# rCAG RNA binder: r(CAG) repeat RNA binding; TO-PRO-1 dye displacement fluorescence; inhibition, % at 3 µM; actives 1.3% (n = 370,000);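 active = inhibition above the plate cutoff, the mean of all test compounds on that plate plus 3 SD, cut at about 35% in these data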;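 note: 0% = DMSO alone and 100% = 100 µM mitoxantrone as full dye displacement; higher means more dye released from RNA so lower well fluorescence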
# bovine MsrA act: bovine methionine sulfoxide reductase A activation; purified bovine MsrA, absorbance read-out; activation, % at 10.6 µM; actives 0.3% (n = 360,000); in the data active = activation above about 7.5%;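 note: 0% = vehicle and 100% = reference activator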
# rCAG bind conf: r(CAG) RNA repeat binding, confirmation; shares compounds with rCAG RNA binder; TO-PRO-1 dye displacement fluorescence; inhibition, % at 3 µM; actives 70% (n = 4,300); AID 652065;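 active = inhibition above a per-plate cutoff, the mean inhibition of sample wells plus 3 SD, cut at about 35% in these data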;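 note: loss of TO-PRO-1 fluorescence as compound displaces dye from 1x1 AA loop RNA; 0% = DMSO only wells and 100% = 100 µM mitoxantrone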
# dCAG dye counter: DNA CAG dye complex inhibition counter-screen | shares compounds with rCAG RNA binder | d(CAG) DNA oligo TO-PRO-1 dye displacement, fluorescence | inhibition, % at 3 µM | actives 94% (n = 4,300);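 active = inhibition above its plate's cutoff, the mean test-well inhibition plus 3 SD, cut at about 4.8% in these data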;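 note: 0% = DNA dye mix with DMSO and 100% = 100 µM mitoxantrone; hits displace the dye from DNA and so lower well fluorescence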
# DNA CAG DR: disrupts DNA CAG TO-PRO-1 complex in dose response; IC50, µM; shares compounds with rCAG RNA binder; DNA CAG/GTC duplex TO-PRO-1 dye displacement fluorescence; actives 20% (n = 250); AID 686960; in the data active = IC50 below about 10 µM
# An asterisk follows results filed as active; . = no result given.
SMILES,HGIII-sPLA2 inh,MsrA inh,rCAG RNA binder,bovine MsrA act,rCAG bind conf,dCAG dye counter,others
CC1COc2ccccc2N1C(=O)c1ccccc1Cl (configuration not stated),2,1,-4,-8,.,.,
COc1ccc(-n2nc([N+](=O)[O-])c(=NCCc3cccc(C)c3)n2O)cc1,-1,-1,-6,0,.,.,
COc1cccc(NC(=O)COc2ncnc3sc(C)c(C)c23)c1,-8,0,11,-6,.,.,
CCc1ccc(NC(=O)c2ccc3c(c2)C(=O)N(Cc2ccco2)C3=O)cc1,-10,1,35*,-4,23,14*,
Cc1ccc(S(=O)(=O)N2[C@@H](c3ccc(C(C)(C)C)cc3)C(C(=O)O)=CC[C@H]2c2cccc(Cl)c2)cc1,-42,1,88*,-2,75*,41*,
CCN(CC)S(=O)(=O)c1ccc2c(c1)N(CC(=O)NCC1CCCO1)C(=O)CO2 (configuration not stated),11,0,4,-3,.,.,
CC(C)(c1ccccc1)c1ccc(OCCCN2CCNCC2)cc1,10,-1,8,0,.,.,
CCOC(=O)C1=C(C)NC(SCc2cc(=O)[nH][nH]2)=C(C#N)C1c1cccs1 (configuration not stated),-5,0,59*,-4,39*,17*,
CCN(c1ccccc1)S(=O)(=O)c1cccc(C(=O)OCc2nc3sc(C)c(C)c3c(=O)[nH]2)c1,-7,0,4,-13,.,.,
O=C(O)/C(=C\c1ccc(C(F)(F)F)cc1)c1ccc(S(=O)(=O)N2CCCC2)s1,-16,-1,37*,-3,25,5.5*,
CN(C)S(=O)(=O)c1ccc(Cl)c(NC(=O)COC(=O)c2ccc3c(c2)NC(=O)CS3)c1,-6,0,12,-5,.,.,
COC(=O)C1N[C@@H]([C@@H](NC(=O)COc2ccccc2)C(=O)NC2CC2)SC1(C)C (some centres not stated),2,0,-6,-3,.,.,
S=C(NCCCN1CCOCC1)NCCCN1CCOCC1,-2,0,-2,-4,.,.,
O=C(O)c1cccc(NC(=O)c2cn(-c3ccccc3)nc2-c2ccc(F)cc2)c1,-11,2,38*,-2,25,5.5*,
O=C(CCN1C(=O)/C(=C\C=C\c2ccccc2)SC1=S)Nc1ccccc1C(=O)O,-9,0,42*,-10,88*,57*,
COc1cc(C2C(C(=O)c3cccs3)=C(O)C(=O)N2c2cc(C)on2)ccc1O (configuration not stated),-6,4,7,-11,.,.,
COc1cccc(/C=C2/C(=O)NN(c3ccccc3)C2=O)c1,2,1,16,-1,.,.,
CN(C)c1ccc2nc3ccc(=O)cc-3sc2c1,-2,1,35*,-7,31,12*,
Cc1ccccc1Nc1c(-c2ccccn2)nc2ccccn12,8,0,-2,-3,.,.,
CC(C)(Sc1ccc(CCN(CCCCC2CCCCC2)C(=O)NC2CCCCC2)cc1)C(=O)O,-15,-1,49*,0,55*,17*,DNA CAG DR=>30
O=C(CSc1ccc(-c2ccco2)nn1)c1cccc([N+](=O)[O-])c1,-38,0,35*,-3,17,11*,
O=C(O)c1ccc(NC(=O)c2ccccc2NC(=O)c2cccc(F)c2)cc1,-7,0,8,-2,.,.,
Cc1ccc(NC(=O)CSc2nc(O)cc(=O)n2-c2ccc(C)cc2)cc1,7,-1,42*,-3,17,6.3*,
CCc1nnc(NS(=O)(=O)c2ccc(N/C=C\C(=O)c3ccc4ccccc4c3)cc2)s1,-32,1,71*,-3,86*,61*,
COc1ccc(NC(=O)Nc2nnc(C(C)(C)C)s2)cc1,-12,-1,30,-1,.,.,
SMILES,HGIII-sPLA2 inh,MsrA inh,rCAG RNA binder,bovine MsrA act,rCAG bind conf,dCAG dye counter,others
O=C(Nc1ncc(Cc2ccccc2Cl)s1)C1=NCCN1,3,1,4,-3,.,.,
COc1ccc(Cl)cc1-n1c(N)c(C(N)=O)sc1=S,.,.,.,-16,.,.,
O=C(O)CCC(=O)Nc1ccc(S(=O)(=O)N2CCCC2)cc1,3,0,4,0,.,.,
COc1ccc(/C=C2\SC(=O)N(CCC(=O)Nc3ccc(S(=O)(=O)Nc4nccs4)cc3)C2=O)cc1,-26,4,80*,-6,79*,45*,
O=C1NC(=O)/C(=C\c2ccccc2OCc2ccccc2)S1,-62,3,69*,-2,58*,20*,
O=C(Nc1nc2cc3c(cc2s1)OCO3)c1ccco1,0,3,3,-8,.,.,
Cc1ccc(CSCc2ccc(C(=O)NC3CC3)o2)cc1,1,1,-4,0,.,.,
COc1cc(/C=C2\S/C(=N/S(=O)(=O)c3ccccc3)NC2=O)c([N+](=O)[O-])cc1OC,-31,3,77*,-1,73*,33*,DNA CAG DR=6.6*
CCOC(=O)c1c(NS(=O)(=O)c2cccc(OC)c2)sc2c1CCC2,-13,0,60*,-1,69*,23*,
Cc1ccc(C(=O)OCc2nnc(-c3ccccc3)o2)s1,1,1,-3,-5,.,.,
COc1ccccc1NC(=O)c1cc2ccccc2o/c1=N\O,7,1,6,0,.,.,
COc1cc(S(=O)(=O)NC2CCCC2)c(OC)cc1Cl,-1,1,-1,0,.,.,
N#CCCN(C(=O)COC(=O)c1cccc(S(=O)(=O)Nc2ccc([N+](=O)[O-])cc2)c1)c1ccccc1,-61,1,77*,-9,77*,35*,
O=C(CN1CCN(Cc2ccccc2)CC1)Nc1ccc(Cl)cn1,-1,0,-7,-9,.,.,
Cc1cc(C)c(C(=O)/C=C/c2cccc3ccccc23)c(=O)[nH]1,-11,1,7,-6,.,.,
CC1=Nc2ccccc2/C1=C\c1nc(-c2ccc(C(F)(F)F)cc2)oc1O,-5,0,13,-2,.,.,
Cc1ccc(NC(=O)c2sc(=S)n(-c3cc(C)ccc3F)c2N)cc1,-1,1,-1,-3,.,.,
CCC(C)[C@H](NS(=O)(=O)c1ccc(F)cc1Br)C(=O)OC (some centres not stated),1,0,1,2,.,.,
CCOc1ccc(Br)cc1S(=O)(=O)Nc1cccc(S(=O)(=O)Nc2ccccc2C(=O)O)c1,-48,1,78*,-3,83*,48*,
